Measurements taken from the supplement of paper PMC10849652.
Targets with a hit are over-represented here; the source holds about 7,900 in all. About 0.6% of all pairs of compound and target were hits. Unmarked numbers belong to inactive results.

Experiments:
Assay in all cases: log2 fold change, soluble protein after heating vs DMSO (PISA); higher = thermal stabilisation; K562 cells, 10 uM, 30 min; active = over 0.2 and 3.5 SD of the protein, either way, in both replicates (recomputed)
saracatinib = compound: CN1CCN(CCOc2cc(OC3CCOCC3)c3c(Nc4c(Cl)ccc5c4OCO5)ncnc3c2)CC1 [saracatinib]
Method in brief: (§1)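 Quantification of soluble protein used TMTpro 16plex LC-MS/MS, with channel sums equalised. Samples were the supernatant after 21,000xg for 90 min of pooled aliquots from K562 cells (2×10^6 cells/mL) treated with 10 μM compound for 30 min, heated for 3 min over 48°C-58°C, and extracted in PBS with 0.5% NP-40 at 4°C. Values, from duplicates, describe thermal stability against control samples on a log2 fold-change scale.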

sotrastaurin = compound: CN1CCN(c2nc(C3=C(c4c[nH]c5ccccc45)C(=O)NC3=O)c3ccccc3n2)CC1 [sotrastaurin]
Method in brief: as §1

alvocidib = compound: CN1CC[C@H](c2c(O)cc(O)c3c(=O)cc(-c4ccccc4Cl)oc23)[C@H](O)C1 [alvocidib]
Method in brief: as §1

Tubastatin A = compound: CN1CCc2c(c3ccccc3n2Cc2ccc(C(=O)NO)cc2)C1 [Tubastatin A]
Method in brief: as §1

[1] = compound: CNC(=O)C1=CC=CC=C1NC2=NC(=NC=C2Cl)NC3=C(C=C(C=C3)N4CCOCC4)OC
Method in brief: as §1

defactinib = compound: CNC(=O)c1ccc(Nc2ncc(C(F)(F)F)c(NCc3nccnc3N(C)S(C)(=O)=O)n2)cc1 [defactinib]
Method in brief: as §1

rucaparib = compound: CNCc1ccc(-c2[nH]c3cc(F)cc4c3c2CCNC4=O)cc1 [rucaparib]
Method in brief: as §1

[2] = compound: CNc1nc(-c2ccc3c(N)n[nH]c3c2)cc(N2C[C@@H](C(=O)NC3CCCCC3)CC[C@H]2C)n1
Method in brief: as §1

encorafenib = compound: COC(=O)N[C@@H](C)CNc1nccc(-c2cn(C(C)C)nc2-c2cc(Cl)cc(NS(C)(=O)=O)c2F)n1 [encorafenib]
Method in brief: as §1

[3] = compound: COC(=O)[C@H](CCSC)NC(=O)C1=C(C=C(C=C1)NC[C@H](CS)N)C2=CC=CC=C2
Method in brief: as §1

[4] = compound: COC1=CC=C(C=C1)CN2C=CC3=C2C=C(C=C3)C(=O)NO
Method in brief: as §1

filanesib = compound: CON(C)C(=O)N1N=C(c2cc(F)ccc2F)S[C@@]1(CCCN)c1ccccc1 [filanesib]
Method in brief: as §1

zotarolimus = compound: CO[C@H]1C[C@@H]2CC[C@@H](C)[C@@](O)(O2)C(=O)C(=O)N2CCCC[C@H]2C(=O)O[C@H]([C@H](C)C[C@@H]2CC[C@H](n3cnnn3)[C@H](OC)C2)CC(=O)[C@H](C)/C=C(\C)[C@@H](O)[C@@H](OC)C(=O)[C@H](C)C[C@H](C)/C=C/C=C/C=C/1C [zotarolimus]
Method in brief: as §1

idasanutlin = compound: COc1cc(C(=O)O)ccc1NC(=O)[C@@H]1N[C@@H](CC(C)(C)C)[C@](C#N)(c2ccc(Cl)cc2F)[C@H]1c1cccc(Cl)c1F [idasanutlin]
Method in brief: as §1

alisertib = compound: COc1cc(Nc2ncc3c(n2)-c2ccc(Cl)cc2C(c2c(F)cccc2OC)=NC3)ccc1C(=O)O [alisertib]
Method in brief: as §1

[5] = compound: COc1cc2nc(-c3cc(F)ccc3O)nc(N[C@@H]3CNC[C@H]3C(C)(C)O)c2cc1OC
Method in brief: as §1

gefitinib = compound: COc1cc2ncnc(Nc3ccc(F)c(Cl)c3)c2cc1OCCCN1CCOCC1 [gefitinib]
Method in brief: as §1

[6] = compound: COc1cccc2cc(-c3nc([C@H]4CC[C@H](C(=O)O)CC4)n4ncnc(N)c34)[nH]c12
Method in brief: as §1

lapatinib = compound: CS(=O)(=O)CCNCc1ccc(-c2ccc3ncnc(Nc4ccc(OCc5cccc(F)c5)c(Cl)c4)c3c2)o1 [lapatinib]
Method in brief: as §1

pictilisib = compound: CS(=O)(=O)N1CCN(Cc2cc3nc(-c4cccc5[nH]ncc45)nc(N4CCOCC4)c3s2)CC1 [pictilisib]
Method in brief: as §1

Sequence of UniProt Q4KMP7 (Q4KMP7 whole entry, looked up): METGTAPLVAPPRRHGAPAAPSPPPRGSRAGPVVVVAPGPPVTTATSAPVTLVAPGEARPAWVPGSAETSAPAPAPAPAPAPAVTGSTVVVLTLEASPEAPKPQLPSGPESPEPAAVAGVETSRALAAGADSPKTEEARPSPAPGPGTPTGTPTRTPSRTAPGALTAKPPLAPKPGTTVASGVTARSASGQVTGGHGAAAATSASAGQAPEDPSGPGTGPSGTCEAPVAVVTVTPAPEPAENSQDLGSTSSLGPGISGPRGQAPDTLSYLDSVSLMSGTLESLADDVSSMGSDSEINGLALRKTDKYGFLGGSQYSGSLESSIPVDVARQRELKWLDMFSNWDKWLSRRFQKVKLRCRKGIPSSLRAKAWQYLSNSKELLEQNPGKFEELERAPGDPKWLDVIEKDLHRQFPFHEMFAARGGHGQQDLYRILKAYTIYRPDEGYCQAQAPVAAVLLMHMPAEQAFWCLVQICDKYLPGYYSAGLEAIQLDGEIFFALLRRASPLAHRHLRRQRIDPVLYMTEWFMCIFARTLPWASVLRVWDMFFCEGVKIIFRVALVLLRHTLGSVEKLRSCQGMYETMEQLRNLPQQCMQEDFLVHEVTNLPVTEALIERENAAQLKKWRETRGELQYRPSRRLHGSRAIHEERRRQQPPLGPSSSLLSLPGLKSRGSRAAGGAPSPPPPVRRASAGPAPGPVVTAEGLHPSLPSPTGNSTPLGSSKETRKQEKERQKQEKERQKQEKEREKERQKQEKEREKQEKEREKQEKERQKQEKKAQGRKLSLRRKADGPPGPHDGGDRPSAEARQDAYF
Sequence of UniProt Q9Y5J6 (Q9Y5J6 whole entry, looked up): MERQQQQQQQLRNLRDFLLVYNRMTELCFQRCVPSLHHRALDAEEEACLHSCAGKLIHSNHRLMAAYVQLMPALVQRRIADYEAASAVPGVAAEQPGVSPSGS
Sequence of UniProt Q15796 (Q15796 whole entry, looked up): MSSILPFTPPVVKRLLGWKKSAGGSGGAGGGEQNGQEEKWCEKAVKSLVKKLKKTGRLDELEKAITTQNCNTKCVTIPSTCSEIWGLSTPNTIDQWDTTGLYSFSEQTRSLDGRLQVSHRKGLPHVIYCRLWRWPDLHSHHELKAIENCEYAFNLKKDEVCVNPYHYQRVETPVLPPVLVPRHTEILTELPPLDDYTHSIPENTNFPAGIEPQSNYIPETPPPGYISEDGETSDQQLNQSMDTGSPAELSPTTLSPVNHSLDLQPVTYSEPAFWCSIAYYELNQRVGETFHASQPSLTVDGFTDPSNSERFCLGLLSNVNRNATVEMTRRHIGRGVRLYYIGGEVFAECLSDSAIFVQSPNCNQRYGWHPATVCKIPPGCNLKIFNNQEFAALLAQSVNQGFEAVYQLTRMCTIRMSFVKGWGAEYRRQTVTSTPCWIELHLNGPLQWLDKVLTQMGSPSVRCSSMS
Sequence of UniProt Q12824 (Q12824 whole entry, looked up): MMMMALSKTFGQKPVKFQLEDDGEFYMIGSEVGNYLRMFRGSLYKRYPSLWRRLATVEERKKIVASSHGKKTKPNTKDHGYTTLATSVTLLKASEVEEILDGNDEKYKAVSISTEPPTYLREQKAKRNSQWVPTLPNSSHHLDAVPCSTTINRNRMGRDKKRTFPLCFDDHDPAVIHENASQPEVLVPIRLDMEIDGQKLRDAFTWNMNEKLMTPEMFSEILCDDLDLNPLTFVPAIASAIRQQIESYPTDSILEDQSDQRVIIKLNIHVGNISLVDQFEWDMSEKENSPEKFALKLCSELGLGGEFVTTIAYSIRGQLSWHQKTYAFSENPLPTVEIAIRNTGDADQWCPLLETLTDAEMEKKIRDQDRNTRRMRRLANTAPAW
Sequence of UniProt Q6ZRS2 (Q6ZRS2 whole entry, looked up): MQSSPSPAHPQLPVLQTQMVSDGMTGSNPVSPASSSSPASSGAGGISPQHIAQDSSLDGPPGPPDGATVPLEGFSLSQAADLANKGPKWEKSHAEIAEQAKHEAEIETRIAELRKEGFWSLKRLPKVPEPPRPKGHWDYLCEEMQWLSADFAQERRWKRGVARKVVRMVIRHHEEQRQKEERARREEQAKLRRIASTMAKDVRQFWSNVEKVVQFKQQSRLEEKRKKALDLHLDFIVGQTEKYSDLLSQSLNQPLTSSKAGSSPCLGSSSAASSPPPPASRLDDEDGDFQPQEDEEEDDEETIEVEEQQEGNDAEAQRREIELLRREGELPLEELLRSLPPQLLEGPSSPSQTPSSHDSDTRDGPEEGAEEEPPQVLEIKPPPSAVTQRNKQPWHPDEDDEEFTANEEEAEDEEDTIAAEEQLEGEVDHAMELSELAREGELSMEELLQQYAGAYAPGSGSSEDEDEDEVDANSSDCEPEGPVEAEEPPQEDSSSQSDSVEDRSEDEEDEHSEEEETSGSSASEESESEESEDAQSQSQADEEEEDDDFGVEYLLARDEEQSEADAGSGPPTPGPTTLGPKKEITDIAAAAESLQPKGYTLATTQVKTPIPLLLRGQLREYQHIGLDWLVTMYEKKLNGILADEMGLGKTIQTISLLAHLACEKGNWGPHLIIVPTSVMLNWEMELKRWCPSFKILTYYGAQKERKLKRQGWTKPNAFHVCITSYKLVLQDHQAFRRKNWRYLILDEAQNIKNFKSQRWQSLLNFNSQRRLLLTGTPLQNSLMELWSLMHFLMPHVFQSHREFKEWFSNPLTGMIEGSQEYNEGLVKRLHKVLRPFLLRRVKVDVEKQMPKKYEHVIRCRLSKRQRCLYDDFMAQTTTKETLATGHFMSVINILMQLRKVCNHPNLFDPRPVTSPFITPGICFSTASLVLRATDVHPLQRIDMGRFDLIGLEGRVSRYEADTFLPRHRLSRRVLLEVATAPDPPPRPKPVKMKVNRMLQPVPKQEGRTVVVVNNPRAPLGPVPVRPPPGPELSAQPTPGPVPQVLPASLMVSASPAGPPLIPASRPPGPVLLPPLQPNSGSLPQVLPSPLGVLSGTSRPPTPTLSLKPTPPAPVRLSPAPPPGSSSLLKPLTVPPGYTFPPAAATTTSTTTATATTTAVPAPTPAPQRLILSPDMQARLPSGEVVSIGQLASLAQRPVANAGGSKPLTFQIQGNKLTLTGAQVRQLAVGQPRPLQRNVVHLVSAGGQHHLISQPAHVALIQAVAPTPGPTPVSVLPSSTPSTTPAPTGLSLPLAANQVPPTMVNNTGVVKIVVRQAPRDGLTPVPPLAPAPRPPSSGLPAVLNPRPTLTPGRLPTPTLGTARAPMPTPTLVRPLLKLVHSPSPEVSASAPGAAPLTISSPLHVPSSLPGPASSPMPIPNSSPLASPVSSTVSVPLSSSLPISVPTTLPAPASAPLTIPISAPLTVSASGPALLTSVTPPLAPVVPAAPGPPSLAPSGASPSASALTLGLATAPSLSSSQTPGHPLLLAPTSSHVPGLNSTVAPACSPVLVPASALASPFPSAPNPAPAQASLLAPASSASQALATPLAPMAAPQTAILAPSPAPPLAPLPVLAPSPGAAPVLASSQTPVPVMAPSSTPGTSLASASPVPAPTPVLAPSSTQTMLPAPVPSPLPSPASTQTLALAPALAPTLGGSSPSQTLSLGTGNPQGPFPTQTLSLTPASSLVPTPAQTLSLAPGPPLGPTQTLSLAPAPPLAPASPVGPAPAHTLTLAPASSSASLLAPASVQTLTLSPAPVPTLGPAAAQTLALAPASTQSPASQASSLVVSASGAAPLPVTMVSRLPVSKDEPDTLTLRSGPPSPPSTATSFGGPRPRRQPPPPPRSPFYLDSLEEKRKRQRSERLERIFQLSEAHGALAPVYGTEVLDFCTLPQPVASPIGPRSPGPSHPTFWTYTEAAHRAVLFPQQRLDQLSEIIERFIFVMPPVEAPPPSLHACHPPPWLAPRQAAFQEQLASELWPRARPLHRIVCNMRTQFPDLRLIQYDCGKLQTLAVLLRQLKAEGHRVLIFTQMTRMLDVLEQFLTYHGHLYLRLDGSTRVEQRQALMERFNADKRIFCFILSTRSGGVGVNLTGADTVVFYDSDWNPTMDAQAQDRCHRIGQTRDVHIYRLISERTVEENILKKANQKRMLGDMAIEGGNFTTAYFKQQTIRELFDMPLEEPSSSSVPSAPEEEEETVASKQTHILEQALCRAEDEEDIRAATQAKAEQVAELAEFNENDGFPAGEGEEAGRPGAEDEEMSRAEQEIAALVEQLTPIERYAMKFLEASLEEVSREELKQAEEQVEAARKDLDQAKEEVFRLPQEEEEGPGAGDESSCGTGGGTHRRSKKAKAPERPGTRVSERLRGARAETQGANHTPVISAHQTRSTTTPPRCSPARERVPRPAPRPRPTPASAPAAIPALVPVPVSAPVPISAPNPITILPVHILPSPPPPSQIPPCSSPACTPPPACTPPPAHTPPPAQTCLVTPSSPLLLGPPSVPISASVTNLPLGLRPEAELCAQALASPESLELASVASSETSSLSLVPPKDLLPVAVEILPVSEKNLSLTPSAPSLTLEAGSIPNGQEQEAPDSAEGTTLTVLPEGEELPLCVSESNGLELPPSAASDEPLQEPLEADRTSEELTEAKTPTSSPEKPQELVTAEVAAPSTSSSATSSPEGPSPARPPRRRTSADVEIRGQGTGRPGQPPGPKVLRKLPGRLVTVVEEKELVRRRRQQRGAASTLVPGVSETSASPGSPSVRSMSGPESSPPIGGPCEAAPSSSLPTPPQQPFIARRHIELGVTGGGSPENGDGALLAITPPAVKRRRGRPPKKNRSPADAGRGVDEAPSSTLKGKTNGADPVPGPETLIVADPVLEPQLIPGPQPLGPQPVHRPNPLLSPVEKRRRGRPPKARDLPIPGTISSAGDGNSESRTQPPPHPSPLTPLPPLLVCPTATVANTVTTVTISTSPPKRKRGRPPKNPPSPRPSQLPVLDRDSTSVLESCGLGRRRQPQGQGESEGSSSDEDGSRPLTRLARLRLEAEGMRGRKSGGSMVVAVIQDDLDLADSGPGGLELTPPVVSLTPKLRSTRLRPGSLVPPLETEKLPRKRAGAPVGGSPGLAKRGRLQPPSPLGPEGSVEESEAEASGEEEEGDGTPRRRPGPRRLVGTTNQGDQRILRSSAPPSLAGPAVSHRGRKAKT
Sequence of UniProt Q9H4I9 (Q9H4I9 whole entry, looked up): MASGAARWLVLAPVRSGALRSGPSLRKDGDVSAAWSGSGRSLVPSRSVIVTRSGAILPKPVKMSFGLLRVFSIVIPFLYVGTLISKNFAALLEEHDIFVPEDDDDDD

Row | Target | log2 fold change (saracatinib) | log2 fold change (sotrastaurin) | log2 fold change (alvocidib) | log2 fold change (Tubastatin A) | log2 fold change [1] | log2 fold change (defactinib) | log2 fold change (rucaparib) | log2 fold change [2] | log2 fold change (encorafenib) | log2 fold change [3] | log2 fold change [4] | log2 fold change (filanesib) | log2 fold change (zotarolimus) | log2 fold change (idasanutlin) | log2 fold change (alisertib) | log2 fold change [5] | log2 fold change (gefitinib) | log2 fold change [6] | log2 fold change (lapatinib) | log2 fold change (pictilisib)
1 | SMAD2 (UniProt Q15796) | 0.001 | -0.235 | -0.316 | 0.016 | 0.025 | -0.142 | 0.043 | 0.039 | -0.045 | -0.052 | -0.011 | 0.091 | 0.043 | 0 | 0.032 | -0.016 | 0.117 | -0.032 | 0.043 | 0.102
2 | SUCLA2 (UniProt Q9P2R7) | -0.013 | 0.03 | 0.011 | 0.024 | 0.011 | -0.037 | -0.029 | -0.048 | 0.021 | -0.008 | -0.004 | -0.096 | 0.01 | -0.074 | 0.104 | 0.093 | 0.022 | 0.018 | -0.05 | 0.109
3 | TIMM10B (UniProt Q9Y5J6) | -0.046 | 0.074 | -0.022 | 0.109 | 0.484 (active) | -0.074 | 0.017 | -0.106 | -0.022 | -0.117 | – | -0.068 | 0.023 | 0.009 | -0.205 | 0.048 | 0.022 | 0.143 | -0.248 | -0.126
4 | TATDN2 (UniProt Q93075) | -0.017 | 0.111 | -0.136 | -0.094 | -0.002 | 0 | -0.175 | 0 | 0.099 | -0.031 | -0.011 | 0.002 | 0.006 | 0.012 | – | -0.015 | -0.037 | – | 0.021 | -0.016
5 | SMARCB1 (UniProt Q12824) | -0.09 | -0.192 | -0.106 | 0.016 | – | -0.158 | 0.809 (active) | -0.009 | -0.247 | 0.144 | -0.116 | 0.026 | 0.136 | – | – | – | – | – | – | 0.424
6 | SRCAP (UniProt Q6ZRS2) | 0.032 | -0.045 | -0.279 | -0.486 (active) | -0.069 | -0.004 | -0.058 | -0.028 | 0.009 | -0.015 | -0.083 | 0.097 | -0.02 | – | -0.091 | -0.067 | 0.198 | 0.062 | 0.049 | 0.015
7 | STK25 (UniProt O00506) | -0.045 | 0.088 | 0.028 | -0.007 | -0.078 | -0.041 | 0.011 | -0.012 | 0.039 | 0.051 | -0.06 | -0.006 | -0.039 | 0.006 | -0.055 | 0.076 | -0.061 | 0.038 | -0.047 | 0.053
8 | TBC1D10B (UniProt Q4KMP7) | -0.025 | -0.036 | -0.036 | 0.001 | -0.015 | -0.008 | 0.094 | 0.009 | 0.048 | -0.023 | -0.001 | 0.062 | 0.011 | 0.032 | -0.088 | -0.088 | 0.008 | -0.042 | 0.041 | -0.002
9 | SMDT1 (UniProt Q9H4I9) | 0.092 | -0.077 | -0.005 | 0.035 | – | 0.014 | 0.057 | -0.064 | 0.011 | 0.003 | -0.053 | -0.39 (active) | -0.014 | -0.087 | -0.058 | – | – | 0.014 | – | 0.095
